Structures are written as SMILES. Screen size: about 16,000 compounds; about 5,100 (32%) were called active. About 25% were inconclusive and are not listed. This is one part of the list. Unmarked numbers belong to inactive results. Calls follow the shape of the dose curve; as a rule, active = well fitted curve in the direction sought with a large enough effect; inconclusive = small, poorly fitted or top-dose-only effect, or effect the other way; inactive = no such curve, though single readings can be large or run the other way.

One may read the AC50 as the concentration at which the activity in the assay is half-maximal.
% is scaled to controls: 0 for no effect and ±100 for the full control effect.

The target in the test is Cytochrome P450 3A4 (Homo sapiens) (UniProt P08684). Briefly: Cytochrome panel assay with activity outcomes. The note with it: recombinant CYP, pro-luciferin dealkylation, luminescence, p450-cyp3a4; series mostly up to 57.1 µM; activity, negative = inhibition: at the top concentration.
Cytochrome P450 3A4 (Homo sapiens), sequence (P08684 whole entry, looked up): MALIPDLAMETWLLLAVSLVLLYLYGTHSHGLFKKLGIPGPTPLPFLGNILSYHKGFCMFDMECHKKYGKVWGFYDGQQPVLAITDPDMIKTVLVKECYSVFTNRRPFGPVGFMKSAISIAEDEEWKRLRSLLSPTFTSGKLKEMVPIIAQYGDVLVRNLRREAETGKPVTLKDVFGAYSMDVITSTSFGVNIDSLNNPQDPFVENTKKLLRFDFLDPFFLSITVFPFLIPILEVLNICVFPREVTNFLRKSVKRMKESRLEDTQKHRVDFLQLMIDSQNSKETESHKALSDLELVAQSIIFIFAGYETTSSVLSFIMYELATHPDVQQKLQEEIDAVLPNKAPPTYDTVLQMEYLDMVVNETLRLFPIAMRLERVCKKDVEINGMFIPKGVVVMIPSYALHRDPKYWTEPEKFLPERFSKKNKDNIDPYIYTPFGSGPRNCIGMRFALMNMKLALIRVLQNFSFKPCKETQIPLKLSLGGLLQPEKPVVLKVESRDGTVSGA
Turning to `Cc1nc(N=Nc2cc(S(=O)(=O)O)ccc2S(=O)(=O)O)c(COP(=O)(O)O)c(C=O)c1O`, the “activity, negative = inhibition” value is -14.1%. Still for that read-out and setting: the figure for `O=C(O)c1nc(-c2ccccc2)[nH]c1C(=O)O` is -3.83% [at 11.4 µM]; for `Cc1cc(Cc2cc(C)cc(C(C)(C)C)c2O)c(O)c(Cc2cc(C)cc(C(C)(C)C)c2O)c1` it is -19.8% [at 11.4 µM]; for `Nc1nc2n[nH]nc2c(=O)[nH]1` it is -18.8% [at 25.6 µM].

In the case of `O=c1cnc2cncnc2n1Cc1ccccc1Cl`, the “activity, negative = inhibition” value is -25.7%. Take `CCC[C@H]1C[C@H](C(=O)N[C@H]([C@@H]2O[C@H](SC)[C@@H](O)[C@H](O)[C@@H]2O)[C@H](C)O)N(C)C1`: the “activity, negative = inhibition” value is -11.4% [at 25.6 µM]. `O=C1C2=CC[C@H]3C(=O)N(c4cccc(Oc5ccccc5)c4)C(=O)[C@@H]3[C@@H]2[C@H](O)[C@@H]2O[C@H]12`: the activity, negative = inhibition is -4.92% [at 11.4 µM].

Turning to `CCCC[C@H]1C[C@@H]1[C@@H]1N(P(=O)(c2ccccc2)c2ccccc2)C[C@@](O)(c2ccccc2)CC12CC2`, the AC50 was 2 µM (active). In the case of `COc1ccc2[nH]cc(CCNc3ncncc3-c3ccccc3CN(C)C)c2c1`, the AC50 is 0.631 µM (active). In the case of `COC(=O)c1c(C)nc2ccccc2c1C(=O)O`, the “activity, negative = inhibition” value is -0.306%. As for `CC(=O)NS(=O)(=O)c1ccc(NC(=S)NC(=O)c2ccco2)cc1`, the “activity, negative = inhibition” value was -2.27%. As to `CC(C)NC(=O)N1CC[C@@]2(CCCN(C(=O)c3cc(C(F)(F)F)cc(C(F)(F)F)c3)C2)C1`, the AC50 is 15.8 µM (active). As for `O=C(N/N=C/c1c[nH]c2ccccc12)c1cc(-c2ccc(-c3ccccc3)cc2)n[nH]1`, the activity, negative = inhibition is -5.85% [at 2.29 µM]. As for `N.N.O=C(O)C1(C(=O)O)CCC1.[Pt]`, the AC50 was 39.8 µM (active).

Turning to `Cn1c(=O)cc(OCC(=O)NCc2cccnc2)c2ccccc21`, the AC50 is 12.6 µM (active).

`CN(C)c1ccc(-c2noc(C3CCN(S(=O)(=O)c4cccc(C(=O)O)c4)CC3)n2)cc1`: the “activity, negative = inhibition” value is -21.2%. Consider `O=C(CSc1nnc2sc3ccccc3n12)NCc1ccco1`, for which the activity, negative = inhibition is -18.1% [at 11.4 µM]. Still for that read-out and setting: the figure for `CON1C(=O)C(=O)N(OC)C(C)(C)C1C` (stereo not drawn) is -4.17%. Consider `CCCCCSc1nncc(=O)[nH]1`, for which the activity, negative = inhibition is 2.96% [at 11.4 µM]. Take `CCOC(=O)c1cccc(C(=O)OCC)n1`: the “activity, negative = inhibition” value was -1.92%.

`COc1ccccc1CN1CC[C@@]2(CCCN(S(=O)(=O)c3ccccc3)C2)C1`: the AC50 is 10 µM (active). With `CN(Cc1ccco1)c1ncncc1-c1cccc(NS(C)(=O)=O)c1`, the AC50 is 0.794 µM (active).

With `CCc1cc(C(=O)NNC(=S)NCC2CCCO2)cs1` (stereo not drawn), the “activity, negative = inhibition” value was -21.7%.

These data come from PubChem BioAssay AID1851 (National Center for Advancing Translational Sciences (NCATS), 2009).
